Results: PubChem BioAssay (Tox21)
Results filed as inconclusive are left out. Activity calls are given as the source filed them. The call rests on the fitted dose curve. Where a SMILES comes first, the peptide text is derived from it. [ ]: non-standard residue; d: D form. pGlu = O=C1CC[C@@H](C(=O)O)N1

These compounds were tested against Peroxisome proliferator-activated receptor delta (Homo sapiens) (UniProt Q03181) (assay: qHTS assay to identify small molecule agonists of the peroxisome proliferator-activated receptor delta (PPARd) signaling pathway (AID 743212)). Details: HEK293H PPARd-UAS-bla, beta-lactamase FRET ratio, 17 h; series mostly up to 62.6 µM; activation: at the top concentration.
Outline: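 GeneBLAzer PPARd UAS-bla HEK293H cells (beta-lactamase reporter under UAS control), plated and rested 5 h at 37 C, then exposed to compounds in DMSO at 37 C; LiveBLAzer B/G FRET substrate added, 2 h room temperature, fluorescence read.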
On the % scale 0 is the no-effect control and ±100 the full control effect.

Sequence of Peroxisome proliferator-activated receptor delta (Homo sapiens) (Q03181 whole entry, looked up): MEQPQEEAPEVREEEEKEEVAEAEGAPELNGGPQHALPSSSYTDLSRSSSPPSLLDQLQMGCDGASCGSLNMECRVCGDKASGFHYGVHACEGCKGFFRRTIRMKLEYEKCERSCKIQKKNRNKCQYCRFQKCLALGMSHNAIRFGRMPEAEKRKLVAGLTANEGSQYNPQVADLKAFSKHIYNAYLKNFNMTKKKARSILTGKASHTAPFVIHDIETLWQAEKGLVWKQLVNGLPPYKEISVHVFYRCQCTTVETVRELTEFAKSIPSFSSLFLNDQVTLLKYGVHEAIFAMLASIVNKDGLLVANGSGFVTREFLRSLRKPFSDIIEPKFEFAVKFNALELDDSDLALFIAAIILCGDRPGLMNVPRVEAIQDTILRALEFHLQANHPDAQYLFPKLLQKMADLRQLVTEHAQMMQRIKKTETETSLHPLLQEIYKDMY

SMILES | activation
O=C(O)CNC(=O)c1ccccc1 | -3.8% (inactive)
CC(C)CC(C)(N)C#N (stereo not drawn) | 0.307% [at 81.1 µM] (inactive)
CCOC(=O)c1cnc2c(cnn2CC)c1NN=C(C)C | -9.42% (inactive)
COc1ccccc1OCC1CNC(=O)O1 (stereo not drawn) | 4.36% (inactive)
CO/N=C(\C(=O)N[C@@H]1C(=O)N2C(C(=O)O)=C(CSc3nc(=O)c(O)nn3C)CS[C@H]12)c1csc(N)n1 | 5.03% (inactive)
O=C1CCCCCCCCCCCCCCO1 | -1.52% (inactive)
CCCc1nn(C)c2c(=O)[nH]c(-c3cc(S(=O)(=O)N4CCN(C)CC4)ccc3OCC)nc12 | 0.488% (inactive)
CCCCOC(=O)CCC(C)=O | 0.231% (inactive)
O=CN(CCO)CCO | 1.03% (inactive)
C[N+](C)(CCOc1ccccc1)Cc1cccs1 | -0.526% (inactive)
CC1=NN(c2cccc(S(=O)(=O)O)c2)C(=O)C1 | 1.35% (inactive)
CCOC(=O)C1=NOC(c2ccccc2)(c2ccccc2)C1 | -1.51% (inactive)
CCC(=O)OCc1ccccc1 | 1.15% (inactive)
COc1cc(C(=O)OC(COCCC(C)C)CN2CCOCC2)cc(OC)c1OC (stereo not drawn) | -1.26% (inactive)
CC12CCC(C(=O)C1=O)C2(C)C (stereo not drawn) | 0.449% [at 81.1 µM] (inactive)
NC(N)=NCCN1CCCCCCC1 | 3.33% [at 0.55 µM] (inactive)
Cc1ncc(COP(=O)(O)O)c(C=O)c1O | -4.09% (inactive)
CC(=O)Oc1cccc(C)c1 | -2.26% (inactive)
CN1[C@@H]2CC[C@H]1CC(OC(=O)C(O)c1ccccc1)C2 (stereo partly drawn) | -0.527% (inactive)

SMILES | activation
CC(N)C12CC3CC(CC(C3)C1)C2 (stereo not drawn) | -0.562% (inactive)
CCN(CC#N)c1cccc(C)c1 | 6.28% (inactive)
CC1=NN(c2cc(S(=O)(=O)O)ccc2Cl)C(=O)C1N=Nc1ccccc1 (stereo not drawn) | -0.944% (inactive)
CC(=O)c1ccccc1[N+](=O)[O-] | 1.63% (inactive)
C=CCCC(=O)O | -2.58% (inactive)
O=C(O)CC(C(=O)O)S(=O)(=O)O (stereo not drawn) | -1.04% (inactive)
CC(C)CCCO | 2.71% (inactive)
CC(COc1ccccc1)NN (stereo not drawn) | 0.43% (inactive)
Nc1ccn([C@@H]2O[C@H](CO)[C@@H](O)[C@@H]2O)c(=O)n1 | -4.88% (inactive)
CCNC(=O)[C@@H]1CCCN1C(=O)[C@H](CCCN=C(N)N)NC(=O)[C@H](CC(C)C)NC(=O)CNC(=O)[C@H](Cc1ccc(O)cc1)NC(=O)[C@H](CO)NC(=O)[C@H](Cc1c[nH]c2ccccc12)NC(=O)[C@H](Cc1cnc[nH]1)NC(=O)[C@@H]1CCC(=O)N1 ([pGlu]HWSYGLRP-NHEt) | 1.75% (inactive)
CCCCN(CCC(=O)OCC)C(C)=O | -1.13% (inactive)
CCCn1cc[n+](C)c1C | -2.64% [at 81.1 µM] (inactive)
Clc1cc(Cl)cc(Cl)c1 | -2.21% (inactive)
CCOC(=O)COc1cc(-n2ncc(C(F)(F)F)c(C)c2=O)c(F)cc1Cl | 0.316% (inactive)
CC(C)COC(=O)c1ccc(N)cc1 | -4.12% (inactive)
CC(=O)OCC(=O)[C@@]1(O)[C@H](C)C[C@H]2[C@@H]3CCC4=CC(=O)C=C[C@]4(C)[C@@]3(F)[C@@H](O)C[C@@]21C | 0.89% (inactive)
O=C(O)CCCC[P+](c1ccccc1)(c1ccccc1)c1ccccc1 | -0.0839% (inactive)
CC1=CCC(O)(C(C)C)CC1 (stereo not drawn) | -2.57% (inactive)
[K+] | -0.058% (inactive)
